Each structure is given as a SMILES string. The source made the active and inactive calls. Rule for the calls: active = hit-call score of the fitted dose curve at least 0.9, where 1 is the maximum; inactive = score below 0.9.

Read-out in the experiment: Glutathione S-transferase M3 (GSTM3), GSTM3 (gene 2947)
Kind of experiment: LTEA_HepaRG_GSTM3: Life Technologies and Expression Analysis (LTEA) Assay for Glutathione S-transferase M3 (GSTM3) using HepaRG (AID 2283501). To be noted: mRNA level, 48 h; actives raise or lower the signal. Here is the method:
LTEA_HepaRG is a cell based, multiplexed-readout assay that uses HepaRG, a human liver cell line, with measurements taken at 48 hours after chemical dosing on a 96-well plate.LTEA_HepaRG_GSTM3 is one of 102 assay component(s) measured in the LTEA HepaRG cell culture assay. It is a marker of Oxidative Stress.Data from the assay component LTEA_HepaRG_GSTM3 was analyzed into 1 endpoint. This assay endpoint, LTEA_HepaRG_GSTM3, was analyzed with bidirectional fitting relative to DMSO as the negative control and baseline of activity. Using a type of inducible reporter, measures of mRNA induction for gain or loss-of-signal activity can be used to understand regulation of transcription factor activity. To generalize the intended target to other relatable targets, this assay endpoint is annotated to the transferase intended target family, where the subfamily is alkyl and aryl transferase.
A total of 1060 chemcials from the ToxCast library were tested in eight-point concentration-response experiments. Cell culture and cytotoxicity assays were conducted at Thermo Fisher Scientific's Custom Services facility (Madison, WI). A single lot of human HepaRG cells (Thermo Fisher Scientific, Frederick, MD) was used for the cell culture experiments. 96-well format collagen type I coated plates of human HepaRG cells were prepared using established methods. Briefly, cryopreserved HepaRG cells were thawed, plated at a density of approximately 100,000 cells/well in HepaRG Thaw, Plate, and General Purpose media (HPRG770, Thermo Fisher Scientific), and incubated for 48 hours. 0.5% DMSO was selected as vehicle control to balance the requisite need of DMSO in HepaRG cultures to maintain differentiation (for example, baseline metabolism, proportions of hepatocytes vs. cholangiocytes), while enabling further hepatic receptor pathway activation (for example, PXR and CAR) in response to chemical exposure. 48 hours after plating, the culture medium was replaced with HepaRG Serum-Free Incudtion Media. Cells were exposed to each test chemical in duplicate and maintained in CO2 incubators for another 48 hours. Chemical plates were thawed to room temperature and 200x concentrations of treatment groups were prepared. 8-point conentration-reponse curves were made with the highest exposure at 100 uM, followed by half-log dilutions, all in 0.5% DMSO. Each test plate contained variouse controls, induction positive controls (1mM phenobarbital), cytotoxicity positive controls ([…] aflatoxin B1), vehicle controls (0.5% DMSO), and total lysis controls (0.5% DMSO). Cell morphology images were taken using an Essen IncuCyte FLR automated microscope, with six 96-well plates imaged in about 24 minutes. Images were captured and exported and JPEG files. Spent culture media was transfered to black-well plates for the LDH assay, and remaining media was sorted at -80 C for later use. Cells were treated with RLT buffer and frozen until shipped for gene expression analysis. Total RNA was isolated from the cell suspension in 75 uL of Buffer RLT (Qiagen, Germantown, MD 20874) by Quintiles/Expression Analysis (Durham, NC) using a custom isolation procedure. Total RNA from each plate well was transferred to a preamplification plate. Fluidigm's 96.96 Dynamic ArrayTM (Fluidigm, Amsterdam, the Netherlands) technology was used for gene expression analyses by quantitative reverse transcription polymerase chain reaction (qRT-PCR, performed by Quintiles/Expression Analysis, Durham, NC)89. Standard TaqManTM Assays (Applied Biosystems/ThermoFisher Scientific, Foster City, CA) were used to assess the expression of 93 genes selected based on their selectivity and sensitivity to important hepatic receptors known to be modulated by environmental chemicals; importance in human hepatocyte functionality; and hepatotoxicity. […]
Take `C[C@]12CCC(=O)C=C1CC[C@@H]1[C@@H]2CC[C@]2(C)C(=O)CC[C@@H]12`: the molecule was classed as inactive.

Turning to `CN(C)c1nc(=O)n(C2CCCCC2)c(=O)n1C`, the molecule was classed as inactive.

On to `Cc1cc(O)ccc1Cl`, for which the result was inactive.

Consider `Cc1cccc(C)c1N`, for which the molecule was classed as inactive.

`CN(C)CCO`: the molecule was called inactive.

In the case of `CCC(C)(c1ccc(O)cc1)c1ccc(O)cc1`, the result was inactive.

For `O=NN(c1ccccc1)c1ccccc1`, the result was inactive.

Take `NS(=O)(=O)C(F)(F)C(F)(F)C(F)(F)C(F)(F)C(F)(F)C(F)(F)C(F)(F)C(F)(F)F`: the molecule was classed as inactive.

Take `Oc1ccc(C(c2ccc(O)cc2)(C(F)(F)F)C(F)(F)F)cc1`: the call was inactive.

For `CC(C)(O)C(=O)Nc1ccc([N+](=O)[O-])c(C(F)(F)F)c1`, the molecule was classed as inactive.

For `CCNc1nc(NC(C)C)nc(SC)n1`, the molecule was classed as inactive.

As for `Clc1ccc(Cl)cc1`, the call was inactive.

In the case of `ClC1=C(Cl)[C@]2(Cl)[C@@H]3[C@H]4C[C@H]([C@@H]5O[C@H]45)[C@@H]3[C@@]1(Cl)C2(Cl)Cl`, the molecule was called inactive.

Consider `C1CC2OC2CC1C1CO1` (stereo not given), for which the molecule was classed as inactive.

As to `O=C(O)C(F)(F)C(F)(F)C(F)(F)C(F)(F)C(F)(F)F`, the molecule was called inactive.

In the case of `CC(C)C(=O)OCC(C)(C)C(OC(=O)C(C)C)C(C)C` (stereo not given), the result was inactive.

`CCOP(=S)(OCC)SCSC(C)(C)C`: the call was inactive.

Consider `Cc1cc2c3c(c1)C(c1ccccc1)=N[C@@H](NC(=O)c1ccncc1)C(=O)N3CC2`, for which the call was inactive.

As for `Oc1ccc(Cl)cc1Cl`, the call was inactive.

For the molecule `CCCCCCCCCc1ccc(O)cc1`, the call was inactive.

Regarding `Clc1ccc(C(Cl)(Cl)Cl)cc1`, the call was inactive.

As to `ClC(Cl)=C(c1ccc(Cl)cc1)c1ccc(Cl)cc1`, the call was inactive.

As a reminder, the AC50 is the midpoint of the concentration-response curve, whichever way the signal moves. Consider `O=C(O)C(F)(F)C(F)(F)C(F)(F)C(F)(F)C(F)(F)C(F)(F)C(F)(F)C(F)(F)C(F)(F)F`, for which the AC50 was 74.8 µM (active).

For `COc1ccc(O)c(C(C)(C)C)c1`, the outcome was inactive.

Regarding `CO/C=C(/C(=O)OC)c1ccccc1COc1cccc(C(F)(F)F)n1`, the half-maximal activity concentration (AC50) is 50 µM (active).

As to `O=C(NC(=O)c1cc(F)c(F)cc1Cl)Nc1cc(F)ccc1N1CCC(C(=O)O)CC1`, the molecule was called inactive.

Turning to `O=S(=O)(O)C(F)(F)C(F)(F)C(F)(F)C(F)(F)C(F)(F)C(F)(F)F`, the outcome was inactive.

As for `CCOCCOC(C)=O`, the call was inactive.

Take `CCCCCCOC(=O)c1ccccc1C(=O)OCCCCCC`: the result was inactive.

In the case of `O=C(O)C(F)(F)C(F)(F)C(F)(F)C(F)(F)C(F)(F)C(F)(F)C(F)(F)C(F)(F)F`, the outcome was inactive.

For the molecule `C[C@]12CCC(=O)C=C1CC[C@@H]1[C@@H]2CC[C@@]2(C)[C@H]1CC[C@]2(C)O`, the outcome was inactive.

For `CCOC(=O)C(O)(c1ccc(Cl)cc1)c1ccc(Cl)cc1`, the molecule was classed as inactive.

With `CCCCCCCCOC(=O)c1ccccc1C(=O)OCCCCCCCC`, the outcome was inactive.

On to `Nc1ccc(-c2ccc(N)cc2)cc1`, for which the molecule was classed as inactive.

In the case of `CCCCCCCCCC[N+](C)(C)CCCCCCCCCC`, the call was inactive.

On to `CCC(C)(CC)c1cc(NC(=O)c2c(OC)cccc2OC)on1`, for which the outcome was inactive.

As to `Oc1c(Cl)c(Cl)c(Cl)c(Cl)c1Cl`, the AC50 is 4.88 µM (active).

Regarding `O=S(=O)(O)C(F)(F)C(F)(F)C(F)(F)C(F)(F)F`, the outcome was inactive.

Consider `Cc1ccccc1[N+](=O)[O-]`, for which the molecule was classed as inactive.

Consider `C=CC(N)=O`, for which the call was inactive.

The values are drawn from PubChem BioAssay (EPA / NIEHS).
